# Reference: the supplement of paper PMC3334620
# In all, about 33,000 sequences were measured (“E-score (-0.5 to 0.5)”: median about -0.054, highest 2% from about 0.39 on). This excerpt belongs to a sample that is enriched for the highest values.
# Biological target: Ylr278c (UniProt Q05854)
# Test: PBM E-score (8-mer binding enrichment) (E-score (-0.5 to 0.5)); higher = stronger / more preferred TF binding
# Conditions: protein concentration: 200 nM; construct: GST-DNA-binding domain
# Method in brief: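 E-scores (a modified Wilcoxon-Mann-Whitney statistic) were assigned by the Universal PBM Analysis Suite to every ungapped eight-base word pooled with its reverse complement. The input came from universal all-10-mer Agilent arrays made double-stranded by primer extension and probed with GST-tagged yeast transcription factors at about 100-200 nM. Fluorescent anti-GST detected bound protein, and masliner normalised the scans.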
# Chain of UniProt Q05854 (Q05854 whole entry): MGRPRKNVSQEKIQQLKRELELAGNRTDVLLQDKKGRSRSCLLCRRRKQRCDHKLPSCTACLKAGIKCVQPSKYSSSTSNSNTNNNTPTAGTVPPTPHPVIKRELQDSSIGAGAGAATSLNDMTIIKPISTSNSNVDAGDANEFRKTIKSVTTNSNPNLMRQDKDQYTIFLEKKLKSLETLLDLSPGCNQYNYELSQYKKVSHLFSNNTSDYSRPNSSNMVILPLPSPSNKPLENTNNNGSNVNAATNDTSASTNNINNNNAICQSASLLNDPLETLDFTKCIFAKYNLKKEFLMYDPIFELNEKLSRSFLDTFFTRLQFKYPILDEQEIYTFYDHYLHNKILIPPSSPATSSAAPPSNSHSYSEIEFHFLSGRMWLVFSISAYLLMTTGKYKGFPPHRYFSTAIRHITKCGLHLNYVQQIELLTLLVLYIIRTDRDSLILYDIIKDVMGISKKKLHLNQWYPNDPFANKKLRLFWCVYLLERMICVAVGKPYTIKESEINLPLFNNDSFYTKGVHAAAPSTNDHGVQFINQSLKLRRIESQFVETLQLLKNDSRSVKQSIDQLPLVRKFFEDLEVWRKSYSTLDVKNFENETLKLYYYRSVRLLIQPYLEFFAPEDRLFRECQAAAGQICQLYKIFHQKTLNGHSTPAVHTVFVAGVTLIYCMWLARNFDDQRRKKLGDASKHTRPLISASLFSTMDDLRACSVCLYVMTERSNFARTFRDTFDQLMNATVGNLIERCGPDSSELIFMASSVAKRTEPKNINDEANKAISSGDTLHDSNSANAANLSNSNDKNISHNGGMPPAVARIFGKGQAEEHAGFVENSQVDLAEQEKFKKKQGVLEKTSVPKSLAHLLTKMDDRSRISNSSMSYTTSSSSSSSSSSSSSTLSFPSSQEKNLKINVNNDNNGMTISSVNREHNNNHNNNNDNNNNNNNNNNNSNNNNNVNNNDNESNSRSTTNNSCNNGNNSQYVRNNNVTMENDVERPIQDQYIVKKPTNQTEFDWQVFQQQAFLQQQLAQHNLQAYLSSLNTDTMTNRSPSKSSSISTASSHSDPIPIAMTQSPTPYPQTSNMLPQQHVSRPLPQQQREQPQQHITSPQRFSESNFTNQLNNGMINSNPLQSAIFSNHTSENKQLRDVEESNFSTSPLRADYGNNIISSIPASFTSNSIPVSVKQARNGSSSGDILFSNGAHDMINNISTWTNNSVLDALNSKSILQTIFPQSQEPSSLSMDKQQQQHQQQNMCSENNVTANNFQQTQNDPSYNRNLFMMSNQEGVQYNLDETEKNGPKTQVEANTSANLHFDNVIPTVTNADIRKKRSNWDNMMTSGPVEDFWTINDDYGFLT
row,Sequence,PBM E-score
1,AGTCAGTA,0.00611
2,GTATGGGA,-0.174
3,CTGGAGTA,-0.0695
4,CGCGGAAC,0.368
5,GCACTAGA,-0.16
6,CCTTTGAC,-0.121
7,AGGACGTC,0.0253
8,CCAATGTC,-0.156
9,AACGGAGC,0.309
10,AATGCGAG,0.00781
11,CTATAGAC,-0.167
12,GAGTCCGA,0.392
13,GAGCACGC,-0.106
14,ATCCGTGC,0.125
15,AAGAGAGT,-0.0766
16,ATTCCGTA,0.33
17,ATGCCGCC,0.325
18,ATAAGTTG,-0.0479
19,CCCGCGGA,0.409
20,CCGGAACC,0.402
21,ATCCGATA,0.399
22,GCCTCGGA,0.352
23,CGACCGAA,0.148
24,TAATTCCA,-0.0294
25,TACTGCTA,-0.151
26,ATTGATCC,0.282

row,Sequence,PBM E-score
1,GAATCGGC,0.33
2,CTTTTGCC,0.093
3,ATCCCGGG,0.392
4,GAGTGACA,-0.00079
5,ACTTCCGG,0.435
6,AATCCCCC,0.0792
7,ATCCGCAT,0.263
8,AAATCGGA,0.43
9,CCAGACGA,-0.149
10,ACACAAGA,-0.0979
11,GGCGGAAC,0.349
12,ACGGCGGA,0.37
13,ACTCCAAA,-0.118
14,CCAGCGCA,0.0176
15,CAGCCACC,0.0671
16,AGGGAGAT,-0.207
17,GCGGATTA,0.261
18,CCCGCCGA,0.334
19,AGCGTCTG,-0.136
20,CCGGAGAA,0.489
21,CGGAGTAG,0.465
22,GCGTCGGA,0.438
23,CCGGATTA,0.455
24,CTCGGAAA,0.374
25,ATCGTGAA,0.00733
26,AATAAGAC,-0.228

row,Sequence,PBM E-score
1,CGGAGCAG,0.417
2,CCGGCGAA,0.404
3,GATCCGAC,0.285
4,TACGAGTA,-0.0577
5,GGAACGGA,0.398
6,CGAGATCA,0.013
7,AAGCCCAG,-0.143
8,GGCCGGTA,0.261
9,ATTTCGGG,0.235
10,ACGATGAG,-0.0386
11,AGGGGTTC,0.0104
12,AATTTCGT,-0.0607
13,CCACTATC,0.00626
14,GCACCGGA,0.429
15,GAGCTGGA,0.0426
16,AGTGGTGG,-0.158
17,AATTCCCT,-0.103
18,TCCGAGAA,0.421
19,CCCTTTAA,-0.0852
20,AAATCGGG,0.276
21,ATCCAGAT,-0.146
22,CAGGAGGA,-0.219
23,ACGCGAAC,-0.00887
24,ACCGATCG,0.26
25,CATTCCGC,0.32
26,AGGGAGCG,-0.14

row,Sequence,PBM E-score
1,CCTCCAAC,-0.212
2,CGGGGATC,0.408
3,ACCGGACA,0.401
4,AGAAAGAT,-0.103
5,GGTTCGAA,0.0257
6,AAGTTCCG,0.42
7,CGCCAAAC,0.0632
8,ACCGGTAT,0.277
9,CCGGCGGC,0.407
10,AGGAGGAG,-0.212
11,AATCCGGT,0.442
12,CCATCGGA,0.415
13,CACCGACC,0.192
14,AGTCTTGA,-0.247
15,ATTTCCTG,0.0615
16,ACTTGACG,-0.135
17,AACGGTCT,-0.0855
18,CCTTCGGA,0.424
19,TACGGTCA,0.0722
20,CTCTCTTA,-0.169
21,GTGCTCAA,-0.104
22,AACCCGGC,0.313
23,AGCCAGCC,-0.18
24,AGGTCCGA,0.404
25,CTCTCGGA,0.405
26,CCTCGGAG,0.456

row,Sequence,PBM E-score
1,GTCTAAAC,0.0271
2,GAGGAGTA,0.0495
3,AAGGGCTA,-0.124
4,CGCGGAGA,0.428
5,ACCCGGCC,0.272
6,GTGGCCTA,-0.135
7,AAGCTTGA,-0.0383
8,CTCCGATC,0.46
9,ACATTCAA,0.0683
10,GAACCGGC,0.283
11,CAACAGAG,-0.0308
12,CCGAGGAG,0.183
13,ACCCACAA,0.00936
14,ACTCCAGG,0.00347
15,ATCCCGAG,0.308
16,CCAGCATC,-0.0271
17,ACGGCCGA,0.246
18,AATTCTGT,-0.0602
19,CACGTCAA,-0.202
20,ACCGGAAC,0.428
21,GCGCAGTA,0.0804
22,GACCTAAC,0.0677
23,CGCCTAAA,-0.186
24,CCACATCC,0.0271
25,AACGGAAC,0.322
26,ATGCACAC,-0.153

row,Sequence,PBM E-score
1,CCCGAGGA,0.061
2,AATTTCCC,0.114
3,ACTCAACT,0.0546
4,AACGCCGC,0.339
5,AGGAGAAC,-0.00067
6,ACTCCGCG,0.462
7,ATAACCTA,-0.148
8,AACAGTTC,-0.0219
9,GGATCGTA,-0.00905
10,CTGCTTTA,0.0716
11,CAAGATCC,0.167
12,GATCCGTA,0.158
13,AATAATAT,0.23
14,CCCCGTCC,0.252
15,CGTATATA,-0.111
16,TGTCGGAA,0.384
17,TAATCCGA,0.359
18,CCCGGCGA,0.326
19,TCACCGCA,0.0213
20,CTCTCGAA,-0.33
21,CCTCCAGC,-0.37
22,CGGATTTC,0.448
23,ATCTCCAG,-0.0917
24,GACAATGC,0.0317
25,AGGTCCAA,-0.179
26,ATCCCCGA,0.379

row,Sequence,PBM E-score
1,CAGTCGAA,-0.212
2,AAGAGACT,-0.101
3,GGAACTCA,0.189
4,CAGGGGGC,-0.125
5,CAGTGGCG,0.0163
6,GAGCAAAC,0.0239
7,ATGGGAGA,-0.309
8,CACTCCCA,-0.106
9,AGCCCGGA,0.448
10,GCTAAATA,-0.231
11,GTCCGTCA,0.289
12,CGCCGTAA,0.28
13,CATAGGAC,-0.146
14,GCCGCGGA,0.409
15,GCCGGGAA,0.329
16,ATCTCCGA,0.478
17,CGCGGATA,0.32
18,ACACACTA,-0.13
19,ATTGGAAG,-0.0562
20,ATATGCAA,-0.0841
21,CACAAAGA,-0.197
22,CTTCGGCC,0.154
